# Test results published in PubChem BioAssay (NCI).
# About 79,000 compounds went through this panel and 15% of them were active in at least one assay; those are over-represented in the sample as a whole. A number with no mark means an inactive call. Active and inactive are the calls of the source. Cut-off read from the data, not from the text of the source: active = growth inhibition above about 70%; inactive = the rest.
# Key:
# [1] = NCI Yeast Anticancer Drug Screen. Data for the rad50 strain (AID 155);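 note: 0% = growth of vehicle-only cultures of the same strain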; conditions: S. cerevisiae rad50 strain growth inhibition, hits give high values
# Summary of the method: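 Readout: growth inhibition relative to vehicle-treated cultures. Compound exposure was carried out in a genetically defined yeast strain deficient in DNA damage repair.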
# [2] = NCI Yeast Anticancer Drug Screen. Data for the mec2-1 strain (AID 157); conditions: S. cerevisiae mec2-1 strain, hits give high values
# Summary of the method: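 Each compound was tested on mec2-1 yeast, a strain altered in DNA damage repair or cell cycle control. Growth inhibition is reported relative to vehicle.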
# [3] = NCI Yeast Anticancer Drug Screen. Data for the sgs1 mgt1 strain (AID 161);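 note: 0% = growth of cultures given vehicle only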; conditions: S. cerevisiae sgs1 mgt1 strain, hits give high values
# Summary of the method: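 Test agents were incubated with a DNA-repair-mutant yeast strain. Growth was then read and compared against vehicle-treated controls.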
# [4] = NCI Yeast Anticancer Drug Screen. Data for the cln2 rad14 strain (AID 165);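 note: 0% = growth equal to vehicle treated cultures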; conditions: S. cerevisiae cln2 rad14 strain, hits give high values
# Summary of the method: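 Test compounds were added to cln2 rad14 yeast cultures; inhibition of growth was then determined by comparison with vehicle treatment.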
# [5] = NCI Yeast Anticancer Drug Screen. Data for the bub3 strain (AID 167); conditions: S. cerevisiae bub3 mutant strain, hits give high values
# Summary of the method: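 Readout: yeast growth inhibition, expressed relative to vehicle-only wells. The test organism is a mutant strain from a panel with lesions in DNA repair or checkpoint genes.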
# [6] = NCI Yeast Anticancer Drug Screen. Data for the mlh1 rad18 strain (AID 175); conditions: S. cerevisiae mlh1 rad18 strain growth inhibition, hits give high values
# Summary of the method: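 Inhibition values reflect reduced growth of mutant yeast versus vehicle-treated controls following compound exposure; the mutations affect DNA damage repair.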
# [7] = at 5.0 µM (retest, dose inferred, filed as 0.5)
# [8] = at 50.0 µM (retest, dose inferred, filed as 5.0)
Compound,"growth inhibition [1, 7]","growth inhibition [1, 8]",growth inhibition ([1]; at 50.0 µM),"growth inhibition [2, 7]","growth inhibition [2, 8]",growth inhibition ([2]; at 50.0 µM),"growth inhibition [3, 7]","growth inhibition [3, 8]",growth inhibition ([3]; at 50.0 µM),"growth inhibition [4, 7]","growth inhibition [4, 8]",growth inhibition ([4]; at 50.0 µM),"growth inhibition [5, 7]","growth inhibition [5, 8]",growth inhibition ([5]; at 50.0 µM),"growth inhibition [6, 7]","growth inhibition [6, 8]",growth inhibition ([6]; at 50.0 µM)
C=C1CC2(CC(C(C)C)CCC2C)OC1=O (centres undefined),14%,38%,7.5%,13%,52%,-2.45%,23%,54%,14.7%,31%,57%,19.6%,42%,53%,-11.8%,35%,64%,2.3%
COC(=O)/C(C#N)=C(/SC)N(C)C,4%,7%,4.35%,8%,15%,4.1%,2%,10%,-10.3%,6%,7%,38.6%,0%,7%,2.55%,12%,11%,-10.3%
Cc1nnc(NS(=O)(=O)c2ccc(N=Nc3cc(N=Nc4ccc(S(=O)(=O)Nc5nnc(C)s5)cc4)c4c(NC(=O)C(Cl)Cl)cccc4c3OC(=O)C(Cl)Cl)cc2)s1 (tested in a mixture with another compound),90% (active),-11%,51.8%,92% (active),24%,53.6%,89% (active),-9%,69.5%,90% (active),6%,65.8%,91% (active),-3%,58.2%,80% (active),-44%,79.5% (active)
Cc1ccc(N2CC3CC4(C)C=CC3(C2)O4)cc1 (centres undefined),6%,8%,76% (active),-9%,1%,49.7%,10%,22%,79.8% (active),-22%,10%,-6.65%,13%,-3%,89.5% (active),30%,-1%,50.8%
CC1SC(c2ccc(Cl)cc2)N2C(=O)C(C)SC(c3ccc(Cl)cc3)N2C1=O (centres undefined),84% (active),91% (active),71% (active),53%,91% (active),27.1%,85% (active),95% (active),30.9%,84% (active),93% (active),52.6%,79% (active),94% (active),26.1%,74% (active),90% (active),60%
c1ccc([P+](C[P+](c2ccccc2)(c2ccccc2)c2ccccc2)(c2ccccc2)c2ccccc2)cc1,98% (active),99% (active),47.4%,98% (active),100% (active),99.5% (active),98% (active),99% (active),58.4%,97% (active),99% (active),99.4% (active),98% (active),99% (active),99.7% (active),98% (active),99% (active),99.5% (active)
OCCN=C1c2ccccc2C2C(c3ccccc31)C1c3ccccc3C(=NCCO)c3ccccc3C21 (centres undefined),-9%,13%,46.8%,-4%,-8%,29.8%,6%,6%,37.4%,4%,18%,31.1%,-6%,6%,40.5%,3%,47%,82% (active)
O=Nc1c(NO)c2ccccc2c2ccccc12,5%,96% (active),99.1% (active),-2%,91% (active),96.2% (active),-8%,93% (active),97.8% (active),2%,82% (active),85.8% (active),-9%,95% (active),98.2% (active),20%,95% (active),98.2% (active)
O=C(/C=C/c1ccc(O)cc1)c1cc(Cl)ccc1O,10%,96% (active),95.7% (active),6%,97% (active),95.7% (active),36%,97% (active),92.4% (active),-4%,97% (active),94.2% (active),4%,97% (active),96.5% (active),7%,96% (active),93.3% (active)
NC(=O)c1oc([N+](=O)[O-])c(-c2ccccc2)c1-c1ccccc1,9%,38%,12.4%,5%,50%,16.6%,14%,61%,55.4%,-6%,10%,-22.6%,16%,80% (active),92.2% (active),11%,78% (active),64.2%
CNC(=O)OCc1c(COC(=O)NC)c2n(c1C)-c1ccccc1CCC2,23%,35%,85.8% (active),11%,70% (active),89.6% (active),38%,75% (active),90% (active),38%,56%,88.9% (active),50%,77% (active),87.5% (active),15%,43%,87.6% (active)
CCCN1CSC(=S)N(CCC)C1,41%,92% (active),52.5%,48%,92% (active),77% (active),32%,99% (active),80.5% (active),66%,98% (active),32.1%,34%,100% (active),86.2% (active),37%,97% (active),72.8% (active)
OCCN(CCO)c1cc(/C=C/c2ccnc3ccccc23)nc2ccccc12,7%,32%,60.5%,1%,23%,28.6%,12%,47%,28.6%,-1%,43%,61.5%,1%,-13%,-12.6%,9%,35%,53.4%
N#Cc1c([N+](=O)[O-])cc(C(F)(F)F)cc1[N+](=O)[O-],92% (active),99% (active),99.5% (active),63%,100% (active),99.6% (active),68%,100% (active),99.5% (active),82% (active),99% (active),99.2% (active),92% (active),100% (active),99% (active),92% (active),99% (active),99.3% (active)
Cc1ccc(C(=O)OCC(C)C)cc1N=NN(C)C,4%,21%,68.8%,-3%,-6%,19.9%,-5%,14%,29.4%,7%,31%,38.8%,-1%,48%,31.1%,-24%,38%,8.3%
O=C(c1ccccc1)c1ccc2cccc(O)c2n1,19%,63%,88.8% (active),-18%,31%,91.5% (active),-11%,55%,90.8% (active),5%,34%,88.8% (active),-21%,77% (active),91.7% (active),-19%,77% (active),89.4% (active)
CCCCCCCCCCCOc1cccc(N2C(N)=NC(N)=NC2(C)C)c1,99% (active),91% (active),98.8% (active),99% (active),96% (active),99.5% (active),99% (active),96% (active),98.6% (active),98% (active),90% (active),58.5%,98% (active),96% (active),99.1% (active),99% (active),95% (active),98.7% (active)
O=C(O)C1C(Br)(c2ccccc2)C1(Br)c1ccccc1 (centres undefined),47%,90% (active),90.7% (active),-1%,30%,17.7%,9%,70% (active),69%,25%,93% (active),83.8% (active),-3%,10%,7.05%,-8%,55%,59.9%
